Test results as given in PubChem BioAssay.
Values joined by “and” are separate entries in the source; they are usually repeats but may differ in a detail not shown here. Identical values can stand only once. Active and inactive are the calls of the source. Unless noted, no stated cut-off is given here; in the data, active means parasite load remaining mostly below about 12% (no sharp cut-off); inactive means mostly above about 10%.

What was measured:
[1] = compounds altering viability of human ES cells (AID 493140; call rule not given here;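 further: cells exposed to compounds for four days before counting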); conditions: human embryonic stem cell survival screen; stronger effect = higher value
[2] = P. berghei load reduction in hepatocytes – cell-based, HepG2, luciferase luminescence, HepG2 viability, primary screen (AID 624349);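 further: 100% = mean of DMSO negative control wells on the same plate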; conditions: P. berghei liver stage in HepG2, luciferase luminescence, concentration not given here; parasite load remaining: stronger effect = lower value; viability: measured here: HepG2 viability without parasites
[3] = Wnt pathway potentiators raising nuclear beta-catenin – imaging, WNT3A-conditioned medium, mouse C2C12, NPC library, primary screen (AID 1117326; in the data active means nuclear beta-catenin stimulation mostly above about 4.2%, no sharp cut-off; inactive means mostly below about 10%); conditions: stronger effect = higher value
[4] = stimulators of insulin release from INS-1E, primary screen, cell-based, 5 mM glucose, NPC library (AID 1117329;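 active means compound raises insulin release from rat beta cells at 5 mM glucose, no numeric limit stated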); conditions: rat INS-1E insulin secretion, at 10 µM, stronger effect = higher value
[5] = growth inhibition of GSK3B-pretreated HCT116 cells – cell-based, CellTiter-Glo, 0.2 to 20 µM (AID 1117336;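 active means compounds lowering colon cancer cell viability after pretreatment blocking the GSK3B kinase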); conditions: HCT116 viability after GSK3B inhibitor, at 20 µM, stronger effect = higher value
[6] = inhibition of endothelial tube formation, primary screen, imaging, VEGF stimulated, CD31 staining, tube area, NPC library (AID 1117340;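 active means compound that reduces growth-factor-driven endothelial tube area in a mixed cell culture, no cutoff stated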); conditions: VEGF-stimulated ADSC/ECFC co-culture, at 10 µM, stronger effect = higher value
[7] = GLP1 release stimulators, primary, NCI-H716, NPC library (AID 1117341;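 active means compound raises GLP1 secretion from the human gut endocrine cells, with no numeric limit stated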); conditions: NCI-H716 cells, at 10 µM, stronger effect = higher value
[8] = HCT116 colon cancer cell growth inhibition, primary screen, CellTiter-Glo luminescence, NPC library (AID 1117342;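 active means compounds that lower survival of HCT116 colon cancer cells in the luminescence readout, no numeric limit stated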); conditions: at 20 µM (top of the series)
[9] = reduced SW480 viability measured with CellTiter-Glo, NPC library, primary (AID 1117343;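 active means compounds that lower viability of the colon cancer cells in the luminescence readout, with no numeric limit stated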); conditions: CellTiter-Glo luminescence; at 20 µM (top of the series) unless noted
[10] = NPC library primary testing for decreased DLD-1 cell viability via CellTiter-Glo (AID 1117346;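 active means compounds that lower survival of DLD-1 colon cancer cells in the luminescence readout, no cutoff given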); conditions: DLD-1 viability, CellTiter-Glo luminescence; at 20 µM (top of the series)
[11] = EMT-state selective cytotoxicity in co-culture – imaging, PC-3E GFP, TEM4-18 mCherry, primary screen (AID 1345086;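 active means compounds killing one labelled cell type while sparing the other, by normalised counts and ratio limits, not self-fluorescent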;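 on all read-outs here: cells exposed to compound for 72 h before imaging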;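 on red/green cell ratio (normalised): normalised mesenchymal count divided by normalised epithelial count so high means epithelial killing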); conditions: PC-3E GFP / TEM4-18 mCherry co-culture, imaging cell counts, at 1 µM; for red/green cell ratio (normalised): actives lie on both sides, counts scaled to control wells, 1 = unselective
[12] = viability loss with induced miR-34 in A549 – imaging, A549 dox-inducible miR-34, nuclei and caspase counts, primary screen (AID 1347080;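 active means compounds whose cell count with miR-34 switched on is under 0.7 times the count with it off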); conditions: A549 miR-34 inducible, Hoechst nuclei count, 48 h
[13] = MELAS cybrid and Rieske KO viability enhancers – cell-based, MELAS cybrids, Rieske KO mouse fibroblasts, CellTiter-Glo, primary screen (AID 1508586;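 active means mean z-score across replicates of 1.96 or higher in either the MELAS or the Rieske mutant cell line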;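 further: z relative to plate mean and SD of compound and empty wells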); conditions: low glucose
[14] = biological target: NAD(+) hydrolase SARM1 (Homo sapiens) (UniProt Q6SZW1); assay: blocking NAD cleavage by SARM1 SAM-TIR – cell lysate, NAD-Glo luminescence (AID 1508614;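 active means compound whose remaining NAD level is above about 45 nM, limit read from the data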); conditions: SAM-TIR HEK293T lysate NADase, at 1 µM, stronger effect = higher value
[15] = measured here: epithelial PC-3E GFP cell survival
[16] = measured here: mesenchymal TEM4-18 mCherry cell survival
[17] = stronger effect = lower value, cell number ratio, induced over uninduced
[18] = measured here: relative caspase fold change +Dox/-Dox
[19] = measured here: total cells with miR-34 induction, stronger effect = lower value
[20] = measured here: total cells without miR-34 induction
[21] = MELAS cybrid survival, CellTiter-Glo 48 h, stronger effect = higher value
[22] = Rieske KO mouse fibroblast survival, CellTiter-Glo 72 h

Chain of NAD(+) hydrolase SARM1 (Homo sapiens) (Q6SZW1 whole entry, looked up): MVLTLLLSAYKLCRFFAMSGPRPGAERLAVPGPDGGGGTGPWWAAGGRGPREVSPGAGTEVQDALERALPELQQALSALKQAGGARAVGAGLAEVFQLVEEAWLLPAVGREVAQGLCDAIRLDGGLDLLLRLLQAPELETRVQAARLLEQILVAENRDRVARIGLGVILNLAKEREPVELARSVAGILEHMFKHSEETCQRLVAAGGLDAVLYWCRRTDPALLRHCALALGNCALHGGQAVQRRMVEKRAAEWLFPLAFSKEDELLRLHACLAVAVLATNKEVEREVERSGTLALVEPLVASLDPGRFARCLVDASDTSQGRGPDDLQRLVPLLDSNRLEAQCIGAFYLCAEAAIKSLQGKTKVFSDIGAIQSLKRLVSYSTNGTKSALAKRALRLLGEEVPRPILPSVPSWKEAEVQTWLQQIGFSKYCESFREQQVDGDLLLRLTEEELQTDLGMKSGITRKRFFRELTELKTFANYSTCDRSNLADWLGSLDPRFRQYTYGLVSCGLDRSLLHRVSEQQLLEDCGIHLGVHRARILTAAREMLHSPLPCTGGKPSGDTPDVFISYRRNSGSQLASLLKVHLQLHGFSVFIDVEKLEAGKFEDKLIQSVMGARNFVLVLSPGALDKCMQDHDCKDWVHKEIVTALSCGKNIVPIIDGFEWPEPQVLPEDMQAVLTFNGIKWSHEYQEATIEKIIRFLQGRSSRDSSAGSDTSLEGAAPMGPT

SMILES: C[C@@H](O)[C@H]1C(=O)N2C(C(=O)O)=C(SCCN=CN)C[C@H]12
- survival [1]: 8.25 (inactive)
- parasite load remaining [2]: 97.9% (inactive) and 82.7% (inactive) and 21.5% (inactive)
- viability [2]: 121% and 75.9% and 75.5%
- nuclear beta-catenin stimulation ([3]; at 10 µM): 0.4% (inactive)
- nuclear beta-catenin stimulation ([3]; stimulation, at 2 µM): 4%
- insulin secretion stimulation [4]: -0.5% (inactive)
- viability decrease [5]: 6.7% (inactive)
- tube area decrease [6]: 8.2% (inactive)
- GLP1 secretion stimulation [7]: -1.8% (inactive)
- inhibition of viability [8]: 1.15% (inactive)
- viability decrease (inhibition) [9]: -18.3% (inactive)
- viability decrease (inhibition) [10]: 2% (inactive)
- red/green cell ratio (normalised) [11]: 0.95 (inactive)
- normalised cell number [11, 15]: 1.17
- normalised cell number [11, 16]: 1.11
- fold change [12, 17]: 1.02 (inactive) and 0.837 (inactive) and 0.836 (inactive)
- fold change [12, 18]: 2.4 and 1.6 and 1.5
- cell count [12, 19]: 10800 and 9100 and 8570
- cell count [12, 20]: 10500 and 10900 and 10300
- z-score [13, 21]: 0.502 (inactive) and 0.0491 (inactive)
- z-score [13, 22]: -0.015 and -0.95
- remaining NAD [14]: 10 nM (inactive)

SMILES: CC(=O)CC(c1ccc([N+](=O)[O-])cc1)c1c(O)c2ccccc2oc1=O (stereo not drawn)
- survival [1]: 21.3 (inactive)
- parasite load remaining [2]: 45.5% (inactive) and 55% (inactive)
- viability [2]: 108% and 91.9%
- nuclear beta-catenin stimulation ([3]; at 10 µM): -1.1% (inactive)
- nuclear beta-catenin stimulation ([3]; stimulation, at 2 µM): -1.3%
- insulin secretion stimulation [4]: 0.6% (inactive)
- viability decrease [5]: -2.5% (inactive)
- tube area decrease [6]: -40.9% (inactive)
- GLP1 secretion stimulation [7]: -5.1% (inactive)
- inhibition of viability [8]: 4.3% (inactive)
- viability decrease (inhibition) [9]: 21.6% (inactive)
- viability decrease (inhibition) [10]: 4.6% (inactive)
- red/green cell ratio (normalised) [11]: 0.82 (inactive)
- normalised cell number [11, 15]: 1.28
- normalised cell number [11, 16]: 1.05
- fold change [12, 17]: 0.921 (inactive)
- fold change [12, 18]: 1.68
- cell count [12, 19]: 7660
- cell count [12, 20]: 8320
- z-score [13, 21]: 0.273 (inactive)
- z-score [13, 22]: 0.192
- remaining NAD [14]: 10 nM (inactive)

SMILES: O=C(CCCN1CCC(O)(c2ccc(Br)cc2)CC1)c1ccc(F)cc1
- survival [1]: 1.83 (inactive)
- parasite load remaining [2]: 37.2% (inactive) and 72.5% (inactive) and 17.9% (inactive)
- viability [2]: 92.9% and 75.9% and 90.4%
- nuclear beta-catenin stimulation ([3]; at 10 µM): 10.3% (inactive)
- nuclear beta-catenin stimulation ([3]; stimulation, at 2 µM): 1.8%
- insulin secretion stimulation [4]: 5.6% (active)
- viability decrease [5]: -4.9% (inactive)
- tube area decrease [6]: 24.2% (inactive)
- GLP1 secretion stimulation [7]: 2.1% (inactive)
- inhibition of viability [8]: 46.1% (inactive)
- viability decrease (inhibition) [9]: 93.1% (active)
- viability decrease (inhibition) [10]: 54.3% (active)
- red/green cell ratio (normalised) [11]: 0.73 (inactive)
- normalised cell number [11, 15]: 1.27
- normalised cell number [11, 16]: 0.93
- fold change [12, 17]: 0.861 (inactive) and 0.851 (inactive)
- fold change [12, 18]: 1.31 and 4.03
- cell count [12, 19]: 8070 and 10200
- cell count [12, 20]: 9380 and 12000
- z-score [13, 21]: 0.333 (inactive)
- z-score [13, 22]: 0.0415
- remaining NAD [14]: 10 nM (inactive)

SMILES: CCC1NC(=O)c2cc(S(N)(=O)=O)c(Cl)cc2N1 (stereo not drawn)
- survival [1]: 5.17 (inactive)
- parasite load remaining [2]: 89.6% (inactive)
- viability [2]: 77.9%
- nuclear beta-catenin stimulation ([3]; at 10 µM): 1.2% (inactive)
- nuclear beta-catenin stimulation ([3]; stimulation, at 2 µM): 2.9%
- insulin secretion stimulation [4]: -1.7% (inactive)
- viability decrease [5]: -8.4% (inactive)
- tube area decrease [6]: 2.1% (inactive)
- GLP1 secretion stimulation [7]: 8.6% (inactive)
- inhibition of viability [8]: -5.7% (inactive)
- viability decrease (inhibition) [9]: -10.9% (active)
- viability decrease (inhibition) [10]: -14% (inactive)
- red/green cell ratio (normalised) [11]: 0.98 (inactive)
- normalised cell number [11, 15]: 1.22
- normalised cell number [11, 16]: 1.2
- fold change [12, 17]: 0.92 (inactive)
- fold change [12, 18]: 0.404
- cell count [12, 19]: 8110
- cell count [12, 20]: 8810
- z-score [13, 21]: -1.3 (inactive)
- z-score [13, 22]: -1.37
- remaining NAD [14]: 10 nM (inactive)
